Data: the supplement of paper PMC12494721
Where a name gives a salt, the structure may show the parent alone.

What was measured:
Conditions in all cases: incubation time: 27 h, anaerobic, 37 °C;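 for the amine columns active = adjusted P below 0.05 in both replicates with a change the same way and a mean fold change under 0.8 or over 1.25; inactive = the rest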
[1] = tested on: Clostridium sporogenes DSM 1664; assay: growth (OD595) fold change vs plate DMSO controls (fold change (ratio)); higher = more growth
Procedure, shortened: (§1)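 Growth is the fold change relative to the median of plate DMSO controls. Readings came from anaerobic mGAM cultures in 96-well plates grown for 27 h at 37 °C and read at 595 nm. They were blank-subtracted, corrected for compound background with 20 µM compound solutions in water, and converted to OD with a calibration factor of 5. Values are means of 2 biological replicates, and fold changes above 1.5 were set to NA.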

Escherichia coli IAI1 [2] = assay: as above
Procedure, shortened: as §1

[3] = tested on: Klebsiella aerogenes DSM 30053; assay: as above
Procedure, shortened: as §1

[4] = tested on: Ruminococcus gnavus DSM 108212; assay: as above
Procedure, shortened: as §1

[5] = tested on: Klebsiella aerogenes DSM 30053; assay: fold change of Histamine concentration vs plate DMSO controls (fold change (ratio)); higher = more amine produced, active = hit call of the paper (significant change in both replicates, either direction)
Procedure, shortened: (§2)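 Each value is the fold change relative to DMSO-only wells on the same plate. Four gut bacterial strains were grown anaerobically in mGAM at 37 °C for 27 h in 80 µL wells, starting at OD 0.1 before a 1:1 dilution, with compounds at 20 µM final (sweeteners 50 µM). Whole cultures were extracted with cold acetonitrile/methanol containing 0.1% formic acid, centrifuged, and amines were quantified by LC–triple-quadrupole MS (dynamic MRM) against external calibration curves with within-batch drift correction. Values are means of 2 biological replicates.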

[6] = tested on: Clostridium sporogenes DSM 1664; assay: fold change of Tryptamine concentration vs plate DMSO controls (fold change (ratio)); higher = more amine produced, active = hit call of the paper (significant change in both replicates, either direction)
Procedure, shortened: as §2

[7] = tested on: Ruminococcus gnavus DSM 108212; assay: as above
Procedure, shortened: as §2

Escherichia coli IAI1 [8] = assay: fold change of Putrescine concentration vs plate DMSO controls (fold change (ratio)); higher = more amine produced, active = hit call of the paper (significant change in both replicates, either direction)
Procedure, shortened: as §2

[9] = tested on: Klebsiella aerogenes DSM 30053; assay: as above
Procedure, shortened: as §2

Escherichia coli IAI1 [10] = assay: fold change of Cadaverine concentration vs plate DMSO controls (fold change (ratio)); higher = more amine produced, active = hit call of the paper (significant change in both replicates, either direction)
Procedure, shortened: as §2

[11] = tested on: Klebsiella aerogenes DSM 30053; assay: as above
Procedure, shortened: as §2

[12] = tested on: Ruminococcus gnavus DSM 108212; assay: fold change of 2-Phenylethylamine concentration vs plate DMSO controls (fold change (ratio)); higher = more amine produced, active = hit call of the paper (significant change in both replicates, either direction)
Procedure, shortened: as §2

| Structure (SMILES) | growth [1] | growth (Escherichia coli IAI1 [2]) | growth [3] | growth [4] | fold change of Histamine concentration [5] | fold change of Tryptamine concentration [6] | fold change of Tryptamine concentration [7] | fold change of Putrescine concentration (Escherichia coli IAI1 [8]) | fold change of Putrescine concentration [9] | fold change of Cadaverine concentration (Escherichia coli IAI1 [10]) | fold change of Cadaverine concentration [11] | fold change of 2-Phenylethylamine concentration [12] |
| --- | --- | --- | --- | --- | --- | --- | --- | --- | --- | --- | --- | --- |
| CC[C@@H]([C@H](C)O)n1ncn(-c2ccc(N3CCN(c4ccc(OC[C@@H]5CO[C@@](Cn6cncn6)(c6ccc(F)cc6F)C5)cc4)CC3)cc2)c1=O [Posaconazole hydrate] (20 µM) | 0.942 | 1.02 | 1.02 | 1.03 | 1.11 (inactive) | 0.993 (inactive) | 1 (inactive) | 1.04 (inactive) | 1.03 (inactive) | 1.02 (inactive) | 0.992 (inactive) | 1.02 (inactive) |
| COc1ccc(OC)c(C(O)CNC(=O)CN)c1 (centres undefined) [Midodrine hydrochloride] (20 µM) | 1.08 | 1.03 | 1.09 | 0.949 | 1.05 (inactive) | 1.03 (inactive) | 1 (inactive) | 1.01 (inactive) | 1 (inactive) | 0.995 (inactive) | 0.995 (inactive) | 1 (inactive) |
| CCCc1cc(C(N)=S)ccn1 [Prothionamide] (20 µM) | 1.09 | 1.15 | 0.999 | 0.999 | 1.01 (inactive) | 0.998 (inactive) | 0.977 (inactive) | 1.18 (inactive) | 0.982 (inactive) | 1.01 (inactive) | 0.999 (inactive) | 0.946 (inactive) |
| COc1ccc2c(c1)c(CC(=O)OCC(=O)O)c(C)n2C(=O)c1ccc(Cl)cc1 [Acemetacin] (20 µM) | 0.906 | 1.03 | 0.985 | 1.06 | 0.983 (inactive) | 0.98 (inactive) | 0.964 (inactive) | 1.06 (inactive) | 1.01 (inactive) | 0.959 (inactive) | 1.01 (inactive) | 0.907 (inactive) |
| c1ccc(CC2=NCCN2)cc1 [Tolazoline hydrochloride] (20 µM) | 1.05 | 1 | 0.977 | 0.841 | 1.07 (inactive) | 0.962 (inactive) | 0.996 (inactive) | 0.996 (inactive) | 1.02 (inactive) | 1.06 (inactive) | 0.99 (inactive) | 1 (inactive) |
| Cn1nnnc1SCC1=C(C(=O)O)N2C(=O)[C@@H](NC(=O)[C@H](O)c3ccccc3)[C@H]2SC1 [Cefamandole sodium salt] (20 µM) | 0 | 0.0343 | 1.08 | 0.971 | 1.04 (inactive) | 0.0204 (active) | 0.141 (active) | 0.968 (inactive) | 1.02 (inactive) | 2.1 (active) | 1.06 (inactive) | 0.118 (active) |
| C[C@H](CCC(=O)O)[C@H]1CC[C@H]2[C@@H]3[C@H](O)C[C@@H]4C[C@H](O)CC[C@]4(C)[C@H]3CC[C@]12C [Chenodiol] (20 µM) | 1.06 | 0.995 | 1.02 | 1.01 | 1 (inactive) | 1.03 (inactive) | 1.03 (inactive) | 1 (inactive) | 0.999 (inactive) | 1.04 (inactive) | 1.02 (inactive) | 0.994 (inactive) |
| CCN1CCC[C@H]1CNC(=O)c1c(O)c(Cl)cc(Cl)c1OC [Raclopride] (20 µM) | 1.03 | 1.25 | 0.996 | 0.999 | 0.961 (inactive) | 1.06 (inactive) | 1 (inactive) | 1.19 (inactive) | 0.97 (inactive) | 0.944 (inactive) | 0.983 (inactive) | 0.991 (inactive) |
| COc1c2occc2c(OC)c2c(=O)cc(C)oc12 [Khellin] (20 µM) | 0.981 | 0.994 | 1.03 | 1.11 | 1.06 (inactive) | 1 (inactive) | 1.04 (inactive) | 1 (inactive) | 1.01 (inactive) | 1.02 (inactive) | 0.992 (inactive) | 1.09 (inactive) |
| CC(C)Oc1ccc2c(=O)c(-c3ccccc3)coc2c1 [Ipriflavone] (20 µM) | 0.986 | 1.01 | 0.992 | 1.03 | 1 (inactive) | 1.01 (inactive) | 1.04 (inactive) | 0.98 (inactive) | 1.02 (inactive) | 1.04 (inactive) | 0.989 (inactive) | 1.02 (inactive) |
| CC1(C)O[C@@H]2C[C@H]3[C@@H]4CCC5=CC(=O)C=C[C@]5(C)[C@H]4[C@@H](O)C[C@]3(C)[C@]2(C(=O)CO)O1 [Desonide] (20 µM) | 0.99 | 1.02 | 1.01 | 1.21 | 1.05 (inactive) | 1.18 (inactive) | 1.14 (inactive) | 0.903 (inactive) | 0.991 (inactive) | 0.893 (inactive) | 0.997 (inactive) | 1.23 (inactive) |
| CNC(=C[N+](=O)[O-])NCCSCc1csc(CN(C)C)n1 [Nizatidine] (20 µM) | 1.13 | 1.02 | 1.01 | 1.09 | 1.04 (inactive) | 0.99 (inactive) | 0.971 (inactive) | 0.988 (inactive) | 1.03 (inactive) | 0.984 (inactive) | 1 (inactive) | 0.954 (inactive) |
| COc1ccc(-c2ccc3cc(C(=O)O)ccc3c2)cc1C12CC3CC(CC(C3)C1)C2 [Adapalene] (20 µM) | 0.829 | 1 | 1.04 | 1.18 | 1.02 (inactive) | 0.96 (inactive) | 1.04 (inactive) | 1.02 (inactive) | 1 (inactive) | 1.02 (inactive) | 0.994 (inactive) | 1.06 (inactive) |
| O=C1OCCN1/N=C/c1ccc([N+](=O)[O-])o1 [Furazolidone] (20 µM) | 0.395 | 1.04 | 0.855 | 1.22 | 0.991 (inactive) | 0.402 (inactive) | 0.973 (inactive) | 0.81 (inactive) | 0.937 (inactive) | 1.75 (active) | 1 (inactive) | 1.11 (inactive) |
| CC(C)CC(=O)N[C@H](C(=O)N[C@H](C(=O)N[C@@H](CC(C)C)[C@@H](O)CC(=O)N[C@@H](C)C(=O)N[C@@H](CC(C)C)[C@@H](O)CC(=O)O)C(C)C)C(C)C [Pepstatin A] (20 µM) | 1.1 | 1 | 1 | 1.06 | 1.02 (inactive) | 1.06 (inactive) | 1.05 (inactive) | 0.953 (inactive) | 1.01 (inactive) | 0.961 (inactive) | 0.999 (inactive) | 1.06 (inactive) |
| CSc1ccc2c(c1)N(CCC1CCCCN1C)c1ccccc1S2 (centres undefined) [Thioridazine hydrochloride] (20 µM) | 1.15 | 1.03 | 1.01 | 1.25 | 0.936 (inactive) | 1.12 (inactive) | 0.808 (inactive) | 1.04 (inactive) | 0.948 (inactive) | 1.1 (inactive) | 1.02 (inactive) | 0.941 (inactive) |
| CNC[C@H](O)[C@@H](O)[C@H](O)[C@H](O)CO [Meglumine] (20 µM) | 0.956 | 1.07 | 1.05 | 0.994 | 0.883 (inactive) | 1.04 (inactive) | 1.02 (inactive) | 1.25 (inactive) | 0.979 (inactive) | 0.99 (inactive) | 1.06 (inactive) | 0.998 (inactive) |
| CC(C)=CCOc1ccc(/C=C/C(=O)c2ccc(OCC=C(C)C)cc2OCC(=O)O)cc1 [Sofalcone] (20 µM) | 0.713 | 0.964 | 0.98 | 0.927 | 1 (inactive) | 0.425 (active) | 0.669 (active) | 1.01 (inactive) | 1 (inactive) | 1.03 (inactive) | 0.992 (inactive) | 0.689 (inactive) |
| CCN1CCCC1CNC(=O)c1cc(S(N)(=O)=O)ccc1OC (centres undefined) [Sulpiride] (20 µM) | 0.968 | 1 | 0.981 | 1.18 | 1.05 (inactive) | 0.949 (inactive) | 1.03 (inactive) | 0.997 (inactive) | 1.02 (inactive) | 1.03 (inactive) | 0.991 (inactive) | 1.06 (inactive) |
| CCc1c(C)[nH]c2c1C(=O)C(CN1CCOCC1)CC2 (centres undefined) [Molindone hydrochloride] (20 µM) | 0.781 | 1.07 | 1 | 1.1 | 1.02 (inactive) | 1.02 (inactive) | 1.07 (inactive) | 1.03 (inactive) | 0.987 (inactive) | 0.906 (inactive) | 1.01 (inactive) | 1.08 (inactive) |
| Nc1ncnc2c1ncn2[C@@H]1O[C@H](COP(=O)(O)O)[C@@H](O)[C@H]1O [5'-Adenylic acid] (50 µM) | 0.902 | 0.983 | 1.04 | 1.03 | 0.938 (inactive) | 0.951 (inactive) | 1.01 (inactive) | 1.01 (inactive) | 1.03 (inactive) | 0.905 (inactive) | 1 (inactive) | 0.989 (inactive) |
| C=CC[C@@H]1/C=C(\C)C[C@H](C)C[C@H](OC)[C@H]2O[C@@](O)(C(=O)C(=O)N3CCCC[C@H]3C(=O)O[C@H](/C(C)=C/[C@@H]3CC[C@@H](O)[C@H](OC)C3)[C@H](C)[C@@H](O)CC1=O)[C@H](C)C[C@@H]2OC [Tacrolimus Monohydrate] (20 µM) | 0.867 | 1.04 | 1.02 | 1.02 | 1.02 (inactive) | 1.02 (inactive) | 1.01 (inactive) | 1.05 (inactive) | 1.02 (inactive) | 1.01 (inactive) | 1.01 (inactive) | 1.02 (inactive) |
